Data published in paper PMC5700166.
Substitutions are numbered along the chain they refer to.

Columns and labels:
Assay in all cases: protein-binding microarray (PBM); PBM: ~300 nM protein, 6 mM HEPES pH 7.8, 80 mM KCl, 0.5 mM EDTA, 0.5 mM EGTA, 6% glycerol, 35 ng/ul poly-dIdC, 1% milk, 1 h, room temperature; Ap Aiptasia and Nv Nematostella (sea anemones) / Co Capsaspora / Aq Amphimedon (sponge) / Dm Drosophila / Hu human; RHD is the Rel homology domain; high values mean tight binding
Conditions in all cases: dsDNA, one strand shown
[1] = biological target: T1, GST-Ap-NF-kB RHD (Exaiptasia pallida (Aiptasia), UniProt A0A913YAJ5 2-422)
T1 sequence: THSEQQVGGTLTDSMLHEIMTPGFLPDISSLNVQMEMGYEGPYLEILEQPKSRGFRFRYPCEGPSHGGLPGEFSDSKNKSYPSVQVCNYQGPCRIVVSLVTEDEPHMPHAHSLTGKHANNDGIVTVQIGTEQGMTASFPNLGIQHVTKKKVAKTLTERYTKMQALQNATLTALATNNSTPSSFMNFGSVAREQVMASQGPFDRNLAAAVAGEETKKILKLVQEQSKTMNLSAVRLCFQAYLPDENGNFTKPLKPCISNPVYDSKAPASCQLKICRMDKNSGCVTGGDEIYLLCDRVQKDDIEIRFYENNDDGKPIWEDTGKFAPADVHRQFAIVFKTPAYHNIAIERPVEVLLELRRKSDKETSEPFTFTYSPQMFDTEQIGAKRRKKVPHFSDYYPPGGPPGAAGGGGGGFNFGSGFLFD

[2] = biological target: T2, GST-Nv-NF-kB (Cys allele) (Nematostella vectensis, UniProt E5G601 2-411)
T2 sequence: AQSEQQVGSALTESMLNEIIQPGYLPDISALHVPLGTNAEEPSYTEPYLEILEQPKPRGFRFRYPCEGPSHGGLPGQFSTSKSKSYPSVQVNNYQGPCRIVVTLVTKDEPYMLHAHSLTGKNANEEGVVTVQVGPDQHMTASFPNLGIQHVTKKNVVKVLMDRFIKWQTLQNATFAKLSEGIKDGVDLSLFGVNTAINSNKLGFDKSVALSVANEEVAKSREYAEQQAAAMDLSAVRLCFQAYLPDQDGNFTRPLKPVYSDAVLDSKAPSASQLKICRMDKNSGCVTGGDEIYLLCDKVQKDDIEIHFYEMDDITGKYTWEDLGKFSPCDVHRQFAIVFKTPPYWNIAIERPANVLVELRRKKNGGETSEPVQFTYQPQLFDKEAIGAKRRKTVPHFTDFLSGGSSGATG

[3] = biological target: T3, GST-Nv-NF-kB (Ser allele) (Nematostella vectensis, UniProt A7UNT2 2-411)
T3 sequence: T2 sequence with Q21R, C66S, S207N, E215Q, V217A, E225K, A268E, D399E

[4] = biological target: T4, GST-Co-NF-kB (Capsaspora owczarzaki, UniProt F1ARL5 200-546)
T4 sequence: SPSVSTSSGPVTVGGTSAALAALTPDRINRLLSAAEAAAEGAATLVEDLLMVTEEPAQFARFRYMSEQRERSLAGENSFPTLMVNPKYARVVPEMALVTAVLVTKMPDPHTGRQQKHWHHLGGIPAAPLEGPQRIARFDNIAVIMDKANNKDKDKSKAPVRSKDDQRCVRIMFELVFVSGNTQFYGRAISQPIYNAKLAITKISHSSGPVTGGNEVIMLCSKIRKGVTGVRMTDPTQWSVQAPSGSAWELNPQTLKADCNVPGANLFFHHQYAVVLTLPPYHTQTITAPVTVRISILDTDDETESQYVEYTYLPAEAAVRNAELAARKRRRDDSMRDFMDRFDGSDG

[5] = biological target: T5, GST-Dm-Relish (Drosophila melanogaster, UniProt Q94527 99-473)
T5 sequence: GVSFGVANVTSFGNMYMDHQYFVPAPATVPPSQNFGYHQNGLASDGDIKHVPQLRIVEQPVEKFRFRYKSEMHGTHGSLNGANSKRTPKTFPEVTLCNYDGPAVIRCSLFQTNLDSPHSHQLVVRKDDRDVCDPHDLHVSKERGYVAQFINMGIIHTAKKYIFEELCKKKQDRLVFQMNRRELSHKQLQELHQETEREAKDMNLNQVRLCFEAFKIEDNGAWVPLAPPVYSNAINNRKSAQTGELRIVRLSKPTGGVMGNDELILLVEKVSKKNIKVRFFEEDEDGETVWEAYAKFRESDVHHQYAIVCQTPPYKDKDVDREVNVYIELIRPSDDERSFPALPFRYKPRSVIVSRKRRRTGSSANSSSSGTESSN

[6] = biological target: T6, GST-Aq-NF-kB (Amphimedon queenslandica, UniProt A9Y5G7 2-389)
T6 sequence: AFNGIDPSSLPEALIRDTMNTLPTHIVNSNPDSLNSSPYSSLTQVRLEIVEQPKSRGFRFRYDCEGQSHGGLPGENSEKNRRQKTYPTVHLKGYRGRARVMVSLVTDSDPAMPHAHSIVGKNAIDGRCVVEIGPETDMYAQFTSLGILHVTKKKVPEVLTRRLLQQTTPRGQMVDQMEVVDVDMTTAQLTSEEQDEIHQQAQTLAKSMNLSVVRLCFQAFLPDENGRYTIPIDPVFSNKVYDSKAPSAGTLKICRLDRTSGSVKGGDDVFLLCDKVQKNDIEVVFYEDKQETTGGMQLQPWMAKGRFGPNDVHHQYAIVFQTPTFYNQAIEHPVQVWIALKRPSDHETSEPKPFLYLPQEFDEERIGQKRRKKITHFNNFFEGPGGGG

[7] = biological target: GST-Hu-p50 (Homo sapiens, UniProt P19838 7-356)
Chain of GST-Hu-p50 (P19838 7-356): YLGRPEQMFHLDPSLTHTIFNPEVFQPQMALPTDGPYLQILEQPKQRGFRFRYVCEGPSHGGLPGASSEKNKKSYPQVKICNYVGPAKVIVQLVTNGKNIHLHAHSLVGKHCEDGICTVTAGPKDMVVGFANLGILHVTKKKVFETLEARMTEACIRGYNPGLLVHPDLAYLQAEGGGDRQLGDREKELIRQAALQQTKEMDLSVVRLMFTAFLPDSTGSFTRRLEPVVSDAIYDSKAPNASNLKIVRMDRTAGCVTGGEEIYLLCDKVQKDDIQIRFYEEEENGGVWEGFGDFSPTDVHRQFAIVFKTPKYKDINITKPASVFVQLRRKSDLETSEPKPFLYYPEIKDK

Sequence	binding signal [1]	binding signal [2]	binding signal [3]	binding signal [4]	binding signal [5]	binding signal [6]	binding signal [7]
CCGATTAACATCAATTTTTCCCCTGATGTTAATCGGGTCTTGATTCGCTTGACGCTGCTG	7 z-score	8.62 z-score	11.5 z-score	11.2 z-score	5.15 z-score	5.96 z-score	6.59 z-score
CCGATTAACATCACCTTTCCCCCTGATGTTAATCGGGTCTTGATTCGCTTGACGCTGCTG	6.53 z-score	6.31 z-score	7.29 z-score	9.42 z-score	2.89 z-score	4.77 z-score	5.65 z-score
CCGATTAACATCAGGGGAACGGATGATGTTAATCGGGTCTTGATTCGCTTGACGCTGCTG	4.83 z-score	5.28 z-score	6.1 z-score	4.35 z-score	1.58 z-score	3.47 z-score	3.91 z-score
CCGATTAACATCAAACTCCCCCCTGATGTTAATCGGGTCTTGATTCGCTTGACGCTGCTG	7.58 z-score	6.49 z-score	6.75 z-score	7.67 z-score	7.11 z-score	6.54 z-score	6.75 z-score
CCGATTAACATCACGGGGAACTCTGATGTTAATCGGGTCTTGATTCGCTTGACGCTGCTG	6.71 z-score	6.61 z-score	6.85 z-score	6.94 z-score	7.12 z-score	4.95 z-score	4.53 z-score
CCGATTAACATCACCCTTTCCCCTGATGTTAATCGGGTCTTGATTCGCTTGACGCTGCTG	4.99 z-score	5.19 z-score	7.16 z-score	5.72 z-score	1.82 z-score	4.33 z-score	3.91 z-score
CCGATTAACATCAAAAATTTCCCTGATGTTAATCGGGTCTTGATTCGCTTGACGCTGCTG	5.61 z-score	8.92 z-score	8.77 z-score	5.47 z-score	6.05 z-score	7.58 z-score	5.67 z-score
CCGATTAACATCAGAAAAGCCCCTGATGTTAATCGGGTCTTGATTCGCTTGACGCTGCTG	7.38 z-score	9.78 z-score	7.32 z-score	1.37 z-score	8.04 z-score	7.96 z-score	6.71 z-score
CCGATTAACATCACATATTCCCCTGATGTTAATCGGGTCTTGATTCGCTTGACGCTGCTG	7.49 z-score	8.81 z-score	9.04 z-score	7.39 z-score	4.55 z-score	6.7 z-score	5.69 z-score
CCGATTAACATCAAGGTATTCCCTGATGTTAATCGGGTCTTGATTCGCTTGACGCTGCTG	4.4 z-score	3.82 z-score	3.75 z-score	3.21 z-score	6.27 z-score	5.39 z-score	2.26 z-score
CCGATTAACATCAGAAATCCCCATGATGTTAATCGGGTCTTGATTCGCTTGACGCTGCTG	8.63 z-score	9.17 z-score	9.84 z-score	4.52 z-score	8.03 z-score	6.3 z-score	6.99 z-score
CCGATTAACATCAGGGGGAACCATGATGTTAATCGGGTCTTGATTCGCTTGACGCTGCTG	7.4 z-score	6.04 z-score	7.3 z-score	8.58 z-score	5.08 z-score	4.5 z-score	5.84 z-score
CCGATTAACATCAAAGATTCCCCTGATGTTAATCGGGTCTTGATTCGCTTGACGCTGCTG	8.13 z-score	10.5 z-score	11.7 z-score	8.45 z-score	7.42 z-score	7.27 z-score	6.66 z-score
CCGATTAACATCAGGGGAATATATGATGTTAATCGGGTCTTGATTCGCTTGACGCTGCTG	7.96 z-score	9.67 z-score	9 z-score	7.8 z-score	5.02 z-score	7.45 z-score	6.01 z-score
CCGATTAACATCAGGAATTCCCCTGATGTTAATCGGGTCTTGATTCGCTTGACGCTGCTG	11.7 z-score	12.5 z-score	11.7 z-score	7.64 z-score	9.99 z-score	11.5 z-score	7.74 z-score
CCGATTAACATCAGGGAAGTCCCTGATGTTAATCGGGTCTTGATTCGCTTGACGCTGCTG	9.31 z-score	11.7 z-score	9.19 z-score	1.97 z-score	10.4 z-score	10.2 z-score	6.58 z-score
CCGATTAACATCAGAAATGTCCCTGATGTTAATCGGGTCTTGATTCGCTTGACGCTGCTG	2.83 z-score	4.85 z-score	4.61 z-score	1.29 z-score	3.1 z-score	4.94 z-score	4.36 z-score
CCGATTAACATCAACGTCCCCCCTGATGTTAATCGGGTCTTGATTCGCTTGACGCTGCTG	5.15 z-score	3.81 z-score	4.61 z-score	5.29 z-score	4.4 z-score	4.66 z-score	3.74 z-score
CCGATTAACATCAGAACACCCCCTGATGTTAATCGGGTCTTGATTCGCTTGACGCTGCTG	5.58 z-score	4.69 z-score	4.4 z-score	3.33 z-score	4.87 z-score	5.48 z-score	5.09 z-score
CCGATTAACATCAATAATCCCCCTGATGTTAATCGGGTCTTGATTCGCTTGACGCTGCTG	8.84 z-score	8.72 z-score	9.49 z-score	6.87 z-score	8.23 z-score	7.52 z-score	7.52 z-score
CCGATTAACATCAAAAAATACCCTGATGTTAATCGGGTCTTGATTCGCTTGACGCTGCTG	6.17 z-score	9.78 z-score	8.7 z-score	3.1 z-score	8.93 z-score	8.03 z-score	6.73 z-score
CCGATTAACATCAGGGATATCCCTGATGTTAATCGGGTCTTGATTCGCTTGACGCTGCTG	6.62 z-score	6.52 z-score	4.4 z-score	3.18 z-score	7.32 z-score	7.89 z-score	3.87 z-score
CCGATTAACATCAGGAATTACCCTGATGTTAATCGGGTCTTGATTCGCTTGACGCTGCTG	4.56 z-score	7.58 z-score	4.97 z-score	2.62 z-score	6.61 z-score	8.34 z-score	4.51 z-score
